Reference: PubChem BioAssay AID1159580 (chemical genetic matrix, 2015)
Where “and” joins values, the source holds several entries; their conditions need not be identical. Equal entries are not always repeated. Out of some 5,500 compounds screened, about 2,000 (36%) were called active. Roughly 18% stayed inconclusive and do not appear here. Rule as the data show it: active = normalized growth mostly below about 0.91 (no sharp cut-off); inconclusive = no clear call, values can overlap the other calls; inactive = mostly above about 0.92. The list shows a part of the results.

Assay: chemical genetic growth profiling, strain panel (AID 1159580);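 also: tested at 20 µM; growth read once vehicle control cultures reached saturation at 30 °C; 1 = growth at the plate median or of vehicle wells; lower values mean less growth of the strain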
Details: growth OD

Measured: normalized growth

Cc1cc(O)c(C=O)c2c1C(=O)Oc1c(C)c(O)c3c(c1O2)C(O)OC3=O (stereo not given)
inactive: S. cerevisiae deletion strains, locus YBR021W, strain FUR4, stronger effect = lower value 1.03 | S. cerevisiae deletion strains, locus YBR229C, strain ROT2, stronger effect = lower value 1 | S. cerevisiae deletion strains, locus YCL029C, strain bik1, stronger effect = lower value 0.981 | S. cerevisiae deletion strains, locus YDL035C, strain GPR1, stronger effect = lower value 0.944 | S. cerevisiae deletion strains, locus YDL074C, strain BRE1, stronger effect = lower value 0.956 | S. cerevisiae deletion strains, locus YDL101C, strain DUN1, stronger effect = lower value 0.955 | S. cerevisiae deletion strains, locus YDL185W, strain tfp1, stronger effect = lower value 0.954 | S. cerevisiae deletion strains, locus YDL192W, strain arf1, stronger effect = lower value 0.992 | S. cerevisiae deletion strains, locus YDR101C, strain arx1, stronger effect = lower value 0.994 | S. cerevisiae deletion strains, locus YDR162C, strain NBP2, stronger effect = lower value 0.948 | S. cerevisiae deletion strains, locus YDR318W, strain mcm21, stronger effect = lower value 0.98 | S. cerevisiae deletion strains, locus YDR388W, stronger effect = lower value 0.98 | S. cerevisiae deletion strains, locus YDR502C, strain sam2, stronger effect = lower value 0.974 | S. cerevisiae deletion strains, locus YEL061C, strain CIN8, stronger effect = lower value 0.975 | S. cerevisiae deletion strains, locus YER110C, stronger effect = lower value 0.971 | S. cerevisiae deletion strains, locus YER155C, strain BEM2, stronger effect = lower value 1.02 | S. cerevisiae deletion strains, locus YER167W, strain BCK2, stronger effect = lower value 0.993 | S. cerevisiae deletion strains, locus YGL078C, strain dbp3, stronger effect = lower value 0.989 | S. cerevisiae deletion strains, locus YGL086W, strain mad1, stronger effect = lower value 0.966 | S. cerevisiae deletion strains, locus YGL248W, strain PDE1, stronger effect = lower value 1 | S. cerevisiae deletion strains, locus YGR078C, strain PAC10, stronger effect = lower value 0.988 | S. cerevisiae deletion strains, locus YGR135W, strain pre9, stronger effect = lower value 0.951 | S. cerevisiae deletion strains, locus YGR229C, strain SMI1, stronger effect = lower value 1.03 | S. cerevisiae deletion strains, locus YGR252W, strain gcn5, stronger effect = lower value 1.02 | S. cerevisiae deletion strains, locus YHR030C, strain SLT2, stronger effect = lower value 0.984 and 0.994 | S. cerevisiae deletion strains, locus YHR079C, strain IRE1 (second series), stronger effect = lower value 0.97 | S. cerevisiae deletion strains, locus YHR079C, strain IRE1, stronger effect = lower value 0.983 | S. cerevisiae deletion strains, locus YHR094C, strain hxt1, stronger effect = lower value 0.971 | S. cerevisiae deletion strains, locus YHR129C, strain ARP1, stronger effect = lower value 0.963 | S. cerevisiae deletion strains, locus YHR200W, strain rpn10, stronger effect = lower value 0.983 | S. cerevisiae deletion strains, locus YIL066C, strain RNR3, stronger effect = lower value 0.962 | S. cerevisiae deletion strains, locus YIL073C, strain SPO22, stronger effect = lower value 0.831 | S. cerevisiae deletion strains, locus YIL125W, strain kgd1, stronger effect = lower value 0.974 | S. cerevisiae deletion strains, locus YIR030C, strain dcg1, stronger effect = lower value 0.995 | S. cerevisiae deletion strains, locus YJL095W, strain BCK1, stronger effect = lower value 1.02 and 0.991 | S. cerevisiae deletion strains, locus YJL134W, strain LCB3, stronger effect = lower value 0.986 | S. cerevisiae deletion strains, locus YJL168C, strain set2, stronger effect = lower value 0.969 | S. cerevisiae deletion strains, locus YJL187C, strain SWE1 (second series), stronger effect = lower value 0.88 | S. cerevisiae deletion strains, locus YJR043C, strain POL32, stronger effect = lower value 0.973 | S. cerevisiae deletion strains, locus YJR066W, strain TOR1, stronger effect = lower value 0.965 | S. cerevisiae deletion strains, locus YKL009W, strain mrt4, stronger effect = lower value 0.933 | S. cerevisiae deletion strains, locus YKL068W, stronger effect = lower value 0.98 | S. cerevisiae deletion strains, locus YKL085W, strain MDH1 (second series), stronger effect = lower value 0.974 | S. cerevisiae deletion strains, locus YKL085W, strain MDH1, stronger effect = lower value 0.974 | S. cerevisiae deletion strains, locus YKR001C, strain vps1, stronger effect = lower value 1.01 | S. cerevisiae deletion strains, locus YLR039C, strain RIC1, stronger effect = lower value 0.996 | S. cerevisiae deletion strains, locus YLR058C, strain SHM2, stronger effect = lower value 0.937 | S. cerevisiae deletion strains, locus YLR102C, strain apc9, stronger effect = lower value 0.986 | S. cerevisiae deletion strains, locus YLR113W, strain HOG1, stronger effect = lower value 0.984 | S. cerevisiae deletion strains, locus YLR268W, strain sec22, stronger effect = lower value 0.965 | S. cerevisiae deletion strains, locus YLR330W, strain CHS5, stronger effect = lower value 0.99 | S. cerevisiae deletion strains, locus YLR371W, strain rom2, stronger effect = lower value 0.948 | S. cerevisiae deletion strains, locus YLR418C, strain cdc73, stronger effect = lower value 0.999 | S. cerevisiae deletion strains, locus YML016C, strain PPZ1, stronger effect = lower value 0.957 | S. cerevisiae deletion strains, locus YML032C, strain rad52, stronger effect = lower value 0.995 | S. cerevisiae deletion strains, locus YML124C, strain tub3, stronger effect = lower value 0.975 | S. cerevisiae deletion strains, locus YMR078C, strain ctf18, stronger effect = lower value 0.959 | S. cerevisiae deletion strains, locus YMR223W, strain ubp8, stronger effect = lower value 0.966 | S. cerevisiae deletion strains, locus YMR307W, strain GAS1, stronger effect = lower value 1.14 | S. cerevisiae deletion strains, locus YNL067W, strain RPL9B, stronger effect = lower value 0.981 | S. cerevisiae deletion strains, locus YNL153C, strain GIM3, stronger effect = lower value 0.959 | S. cerevisiae deletion strains, locus YNL183C, strain NPR1, stronger effect = lower value 0.944 | S. cerevisiae deletion strains, locus YNL233W, strain BNI4, stronger effect = lower value 1.03 | S. cerevisiae deletion strains, locus YNL250W, strain rad50, stronger effect = lower value 0.963 | S. cerevisiae deletion strains, locus YNL271C, strain bni1, stronger effect = lower value 0.946 | S. cerevisiae deletion strains, locus YNL298W, strain CLA4, stronger effect = lower value 0.986 | S. cerevisiae deletion strains, locus YNL307C, strain MCK1, stronger effect = lower value 0.978 | S. cerevisiae deletion strains, locus YNR052C, strain pop2, stronger effect = lower value 0.955 | S. cerevisiae deletion strains, locus YOL012C, strain htz1 0.674 | S. cerevisiae deletion strains, locus YOL147C, strain pex11, stronger effect = lower value 0.97 | S. cerevisiae deletion strains, locus YOR061W, strain CKA2, stronger effect = lower value 0.963 | S. cerevisiae deletion strains, locus YOR069W, strain VPS5, stronger effect = lower value 0.982 | S. cerevisiae deletion strains, locus YOR136W, strain idh2, stronger effect = lower value 0.985 | S. cerevisiae deletion strains, locus YOR144C, strain elg1, stronger effect = lower value 0.974 | S. cerevisiae deletion strains, locus YOR184W, strain ser1, stronger effect = lower value 1.01 | S. cerevisiae deletion strains, locus YOR231W, strain MKK1, stronger effect = lower value 0.982 | S. cerevisiae deletion strains, locus YOR316C, strain cot1, stronger effect = lower value 0.984 | S. cerevisiae deletion strains, locus YPL241C, strain CIN2, stronger effect = lower value 0.994 | S. cerevisiae deletion strains, locus YPL256C, strain CLN2, stronger effect = lower value 0.928 | S. cerevisiae deletion strains, locus YPR119W, strain clb2, stronger effect = lower value 0.979 | S. cerevisiae deletion strains, locus YPR141C, strain kar3, stronger effect = lower value 0.969 | S. cerevisiae deletion strains, locus YPR163C, strain tif3, stronger effect = lower value 0.993 | S. cerevisiae deletion strains, locus YPR167C, strain met16, stronger effect = lower value 0.983 | S. cerevisiae deletion strains, strain wtn01, stronger effect = lower value 0.963 | S. cerevisiae strains, strain wild type, stronger effect = lower value 0.907
